Laboratory results from PubChem BioAssay (EPA / NIEHS).
Several values for one entry are separate records, joined by “and”; a condition that tells them apart may be missing. Equal entries are not always repeated. Results filed as inconclusive are left out. Some compounds were tested as several samples or in several runs, with calls that do not always agree. Activity calls are given as the source filed them. Rule for the calls, unless noted: active = hit-call score of the fitted dose curve at least 0.9, where 1 is the maximum; inconclusive = response in the unintended direction; inactive = score below 0.9.

Tests used:
[1] = test system: Sodium/Iodide Symporter (NIS), SLC5A5 (gene 6528); experiment: CPHEA_Stoker_NIS_Inhibition_RAIU: CPHEA's Radioactive Iodide Uptake (RAIU) Assay for Sodium/Iodide Symporter (NIS) Inhibition, Stoker and Laws Labs (AID 2283841)
How it was run: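 Iodide uptake read as CPM of intracellular 125I (final 329 pM) after 2 h room-temperature exposure in HEPES-buffered HBSS, pH 7.4. Human NIS-expressing HEK293T cells; six concentrations 0.001–100 uM, 0.5% DMSO, normalised to DMSO wells.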

[2] = CPHEA_Stoker_NIS_Cytotoxicity: Cytotoxicity Assessment for CPHEA's Radioactive Iodide Uptake (RAIU) Assay for Sodium/Iodide Symporter (NIS) Inhibition, Stoker and Laws Labs (AID 2283897);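 for AC50: active means loss of ATP signal versus DMSO meaning cytotoxicity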
How it was run: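 CellTiter-Glo ATP luminescence gauged viability in HEK293T cells expressing human NIS after 2 h chemical exposure. Concentrations ran 0.001–100 uM in 0.5% DMSO; DMSO served as baseline for the loss-of-signal fit.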

[3] = target: Peroxisome proliferator-activated receptor gamma (Homo sapiens) (UniProt P37231); experiment: ATG_hPPARg_XSP2: Attagene TRANS-FACTORIAL Multi-Species (XSP2) HepG2 Assay for human Peroxisome Proliferator-activated Receptor gamma (PPARg) (AID 2283829);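 note: actives raise reporter mRNA above DMSO so AC50 reflects PPARg activation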
How it was run: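 After transfecting HepG2 with GAL4-UAS reporter constructs, cells are dosed for 24 h; total RNA is reverse-transcribed, PCR-amplified, FAM-labeled, HpaI-digested and resolved by capillary electrophoresis. Activity is measured as mRNA induction relative to DMSO.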

[4] = target: mouse Peroxisome Proliferator-activated Receptor gamma (PPARg), Pparg (gene 19016) (UniProt P37238); experiment: ATG_mPPARg_XSP2: Attagene TRANS-FACTORIAL Multi-Species (XSP2) HepG2 Assay for mouse Peroxisome Proliferator-activated Receptor gamma (PPARg) (AID 2283830);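 note: hits are gains in reporter mRNA above DMSO so AC50 marks activation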
How it was run: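 HepG2 cells transiently transfected with GAL4-UAS reporter units for chimeric NR-Gal4 proteins including mouse PPARg, exposed 24 h; medium contained 3 nM 6-alpha-fluorotestosterone and 1.5 nM norgestrel. Reporter mRNA quantified by RT-PCR, HpaI digestion and capillary electrophoresis, vs DMSO.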

[5] = target: Nuclear receptor subfamily 1 group I member 2 (Mus musculus) (UniProt O54915); experiment: ATG_mPXR_XSP2: Attagene TRANS-FACTORIAL Multi-Species (XSP1) HepG2 Assay for mouse Pregnane X Receptor (PXR) (AID 2283831)
How it was run: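 Reporter transcripts were quantified by RT-PCR, FAM primer extension, HpaI digestion and capillary electrophoresis after 24 h of chemical exposure in transiently transfected HepG2 cells carrying chimeric receptor-GAL4 constructs; DMSO served as baseline.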

[6] = test system: zebrafish Peroxisome Proliferator-activated Receptor gamma (PPARg), gene 557037; experiment: ATG_zfPPARg_XSP2: Attagene TRANS-FACTORIAL Multi-Species (XSP2) HepG2 Assay for zebrafish Peroxisome Proliferator-activated Receptor gamma (PPARg) (AID 2283833);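 note: actives increase reporter signal over DMSO so AC50 reflects activation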
How it was run: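 Multi-species TRANS format in HepG2, 24 h dosing; medium also contained 3 nM 6-alpha-fluorotestosterone and 1.5 nM norgestrel to stimulate androgen receptor. Zebrafish PPARg-GAL4 induced reporter mRNA was measured by RT-PCR/capillary electrophoresis.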

[7] = test system: turtle Thyroid Hormone Receptor, alpha (TRa), gene 101949057; experiment: ATG_trTRa_XSP2: Attagene TRANS-FACTORIAL Multi-Species (XSP1) HepG2 Assay for turtle Thyroid Hormone Receptor, alpha (TRa) (AID 2283834);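 note: hits raise reporter mRNA over the DMSO baseline so AC50 marks activators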
How it was run: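 Transfection of HepG2 with multiple reporter transcription units, then chemical dosing for 24 h. Total RNA was reverse-transcribed, reporter sequences PCR-amplified and FAM-labelled, then sized by capillary electrophoresis. DMSO served as baseline.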

[8] = ATG_M_61_XSP2: Attagene TRANS-FACTORIAL Multi-Species (XSP2) HepG2 Assay for M61 Transcription Factor (Internal Marker) (AID 2283835; active = hit-call score of the fitted dose curve at least 0.9, where 1 is the maximum; inactive = score below 0.9;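 note: active means a rise in signal above the DMSO baseline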)
How it was run: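 HepG2 cells transiently transfected with multiple GAL4-UAS reporter units; reporter mRNA measured 24 h after dosing by RT-PCR, fluorescent labelling and capillary electrophoresis. Medium contained 3 nM 6-alpha-fluorotestosterone and 1.5 nM norgestrel; internal marker, DMSO baseline.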

[9] = target: zebrafish Thyroid Hormone Receptor beta (TRb), thrb (gene 30607) (UniProt Q9PVE4); experiment: ATG_zfTRb_XSP2: Attagene TRANS-FACTORIAL Multi-Species (XSP1) HepG2 Assay for zebrafish Thyroid Hormone Receptor beta (TRb) (AID 2283836)
How it was run: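 HepG2 cells transiently transfected with chimeric zebrafish TRb-GAL4 reporter units, dosed 24 h with 3 nM 6-alpha-fluorotestosterone and 1.5 nM norgestrel present. Reporter mRNA quantified by RT-PCR and capillary electrophoresis; gain fitted against DMSO.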

[10] = target: human Thyroid hormone Receptor alpha (TRa), THRA (gene 7067) (UniProt P10827); experiment: ATG_hTRa_XSP2: Attagene TRANS-FACTORIAL Multi-Species (XSP2) HepG2 Assay for human Thyroid hormone Receptor alpha (TRa) (AID 2283838)
How it was run: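 HepG2 cells were transiently transfected with GAL4-UAS reporter units for chimeric human TRa-Gal4 and dosed for 24 hours, with 3 nM 6-alpha-fluorotestosterone and 1.5 nM norgestrel present. Reporter mRNA was quantified by RT-PCR, FAM labelling and capillary electrophoresis, with gain of signal fitted versus DMSO.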

[11] = target: frog Thyroid hormone Receptor alpha (TRa), thra-a (gene 397942) (UniProt P15204); experiment: ATG_frTRa_XSP2: Attagene TRANS-FACTORIAL Multi-Species (XSP2) HepG2 Assay for frog Thyroid hormone Receptor alpha (TRa) (AID 2283839)
How it was run: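 Transfect HepG2 with multiple reporter units (GAL4-UAS), dose chemical, incubate 24 h. Isolate RNA, reverse-transcribe, PCR-amplify reporter, label with 6-FAM by primer extension, digest with HpaI, run capillary electrophoresis; induction scored against DMSO.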

[12] = target: human Thyroid hormone Receptor beta (TRb), THRB (gene 7068) (UniProt P10828); experiment: ATG_hTRb_XSP2: Attagene TRANS-FACTORIAL Multi-Species (XSP2) HepG2 Assay for human Thyroid hormone Receptor beta (TRb) (AID 2283840);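 note: actives raise reporter mRNA so potency reflects agonist-like gain of signal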
How it was run: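 Transient transfection of human HepG2 with multi-species NR-Gal4/GAL4-UAS reporter constructs; 24 h compound treatment; RNA isolation, reverse transcription, PCR and HpaI digest; capillary electrophoresis of labeled fragments; activity fitted upward versus DMSO.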

[13] = target: zebrafish Thyroid Hormone Receptor alpha (TRa), thraa (gene 30670) (UniProt Q98867); experiment: ATG_zfTRa_XSP2: Attagene TRANS-FACTORIAL Multi-Species (XSP1) HepG2 Assay for zebrafish Thyroid Hormone Receptor alpha (TRa) (AID 2283832);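 note: actives raise zebrafish TRa-Gal4 reporter transcript above DMSO baseline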
How it was run: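 HepG2 transiently transfected with GAL4-UAS reporter units and chimeric zebrafish TRa-Gal4; reporter mRNA quantified after 24 h dosing by RT-PCR, HpaI digestion and capillary electrophoresis fluorescence. Gain of signal vs DMSO; XSP2 medium contains 3 nM 6-alpha-fluorotestosterone, 1.5 nM norgestrel.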

[14] = ATG_XTT_Cytotoxicity_XSP2: Cytotoxicity Assessment in the Attagene TRANS-FACTORIAL Multi-Species (XSP2) HepG2 Assay (AID 2283837)
How it was run: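 HepG2 cells, transiently transfected with multiple reporter constructs, exposed to chemical for 24 h. Cell number assessed with XTT fluorescence read-out; loss of signal fitted relative to DMSO.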

[15] = CEETOX_H295R_OHPREG_noMTC: CeeTox H295R High-throughput Steroidogenesis Assay for OH-Pregnenolone (OHPREG), maximum tolerated concentration (MTC) filtered results only (AID 2283912; active = hit-call score of the fitted dose curve at least 0.9, where 1 is the maximum; inactive = score below 0.9); conditions: actives raise or lower the signal
How it was run: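 H295R cells prestimulated 48 h with 10 uM forskolin, then exposed 48 h to compound (0.1% DMSO). 17alpha-hydroxypregnenolone in medium measured by MTBE extraction and HPLC-MS/MS; bidirectional fit vs DMSO, concentrations not MTT/MTC-filtered.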

[16] = CEETOX_H295R_OHPROG_noMTC: CeeTox H295R High-throughput Steroidogenesis Assay for OH-Progesterone (OHPROG), maximum tolerated concentration (MTC) filtered results only (AID 2283914; active = hit-call score of the fitted dose curve at least 0.9, where 1 is the maximum; inactive = score below 0.9); conditions: actives raise or lower the signal
How it was run: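 H295R cells prestimulated 48 h with 10 uM forskolin, then exposed 48 h to chemical (0.1% DMSO final). 17alpha-hydroxyprogesterone in medium quantified by HPLC-MS/MS after MTBE extraction; bidirectional fitting versus DMSO, concentrations not MTC-filtered.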

[17] = CEETOX_H295R_ANDR_noMTC: CeeTox H295R High-throughput Steroidogenesis Assay for Androstenedione (ANDR), maximum tolerated concentration (MTC) filtered results only (AID 2283915; active = hit-call score of the fitted dose curve at least 0.9, where 1 is the maximum; inactive = score below 0.9); conditions: actives raise or lower the signal
How it was run: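 H295R cells, passage 10 or below, prestimulated 48 h with 10 uM forskolin, then exposed 48 h to chemical in 0.1% DMSO. Medium androstenedione extracted with MTBE, quantified by HPLC-MS/MS; concentrations not MTC-filtered; bidirectional fit versus DMSO.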

[18] = CEETOX_H295R_PROG_noMTC: CeeTox H295R High-throughput Steroidogenesis Assay for Progesterone (PROG), maximum tolerated concentration (MTC) filtered results only (AID 2283920; active = hit-call score of the fitted dose curve at least 0.9, where 1 is the maximum; inactive = score below 0.9); conditions: actives raise or lower the signal
How it was run: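 H295R cells, prestimulated 48 h with 10 uM forskolin, exposed 48 h to chemical in 0.1% DMSO. Medium progesterone quantified by MTBE extraction and HPLC-MS/MS; bidirectional fit versus DMSO, concentrations not MTT-filtered.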

[19] = CEETOX_H295R_TESTO_noMTC: CeeTox H295R High-throughput Steroidogenesis Assay for Testosterone (TESTO), maximum tolerated concentration (MTC) filtered results only (AID 2283924; active = hit-call score of the fitted dose curve at least 0.9, where 1 is the maximum; inactive = score below 0.9); conditions: actives raise or lower the signal
How it was run: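 H295R cells prestimulated 48 h with 10 uM forskolin, then exposed 48 h to chemicals in 0.1% DMSO final. Testosterone in medium quantified by MTBE extraction and HPLC-MS/MS; bidirectional fit versus DMSO, concentrations […] filtered by MTT-based maximum tolerated concentration.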

Sequence of zebrafish Thyroid Hormone Receptor alpha (TRa), thraa (gene 30670) (Q98867 whole entry, looked up, the tested form may be a part): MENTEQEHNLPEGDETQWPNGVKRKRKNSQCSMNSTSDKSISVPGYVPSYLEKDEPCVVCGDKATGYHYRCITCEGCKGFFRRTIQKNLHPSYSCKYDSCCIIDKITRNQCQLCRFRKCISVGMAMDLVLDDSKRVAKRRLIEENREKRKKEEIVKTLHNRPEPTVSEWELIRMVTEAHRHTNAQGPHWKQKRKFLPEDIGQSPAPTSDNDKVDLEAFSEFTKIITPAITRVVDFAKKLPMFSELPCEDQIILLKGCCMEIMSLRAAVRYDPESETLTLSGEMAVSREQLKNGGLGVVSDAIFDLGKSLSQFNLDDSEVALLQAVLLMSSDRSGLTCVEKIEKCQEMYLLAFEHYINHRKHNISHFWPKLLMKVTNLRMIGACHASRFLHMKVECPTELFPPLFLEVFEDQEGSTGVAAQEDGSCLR
Sequence of Peroxisome proliferator-activated receptor gamma (Homo sapiens) (P37231 whole entry, looked up, the tested form may be a part): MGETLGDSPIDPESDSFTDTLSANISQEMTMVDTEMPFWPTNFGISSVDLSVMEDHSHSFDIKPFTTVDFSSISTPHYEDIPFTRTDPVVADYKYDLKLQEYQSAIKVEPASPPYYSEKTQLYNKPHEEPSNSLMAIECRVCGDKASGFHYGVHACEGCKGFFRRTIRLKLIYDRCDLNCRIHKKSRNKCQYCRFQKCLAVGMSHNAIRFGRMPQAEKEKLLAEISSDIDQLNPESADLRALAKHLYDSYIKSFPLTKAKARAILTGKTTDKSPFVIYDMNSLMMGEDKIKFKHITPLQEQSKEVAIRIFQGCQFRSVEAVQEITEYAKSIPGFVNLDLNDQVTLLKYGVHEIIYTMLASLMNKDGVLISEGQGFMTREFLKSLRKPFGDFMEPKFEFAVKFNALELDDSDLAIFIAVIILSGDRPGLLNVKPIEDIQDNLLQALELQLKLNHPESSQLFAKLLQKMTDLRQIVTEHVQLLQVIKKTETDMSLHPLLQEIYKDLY
Sequence of human Thyroid hormone Receptor beta (TRb), THRB (gene 7068) (P10828 whole entry, looked up, the tested form may be a part): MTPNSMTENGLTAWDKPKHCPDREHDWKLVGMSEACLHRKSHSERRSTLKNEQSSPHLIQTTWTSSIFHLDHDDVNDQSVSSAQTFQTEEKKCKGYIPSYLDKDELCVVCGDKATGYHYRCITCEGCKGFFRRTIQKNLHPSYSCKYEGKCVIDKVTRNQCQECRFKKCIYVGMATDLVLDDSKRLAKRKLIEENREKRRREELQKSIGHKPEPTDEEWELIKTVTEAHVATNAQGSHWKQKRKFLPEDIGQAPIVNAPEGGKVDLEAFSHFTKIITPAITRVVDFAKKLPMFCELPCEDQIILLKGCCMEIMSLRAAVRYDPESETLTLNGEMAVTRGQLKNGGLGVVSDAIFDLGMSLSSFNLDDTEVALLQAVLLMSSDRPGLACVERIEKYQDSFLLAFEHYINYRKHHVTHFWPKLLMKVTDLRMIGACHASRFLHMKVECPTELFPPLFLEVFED
Sequence of zebrafish Thyroid Hormone Receptor beta (TRb), thrb (gene 30607) (Q9PVE4 whole entry, looked up, the tested form may be a part): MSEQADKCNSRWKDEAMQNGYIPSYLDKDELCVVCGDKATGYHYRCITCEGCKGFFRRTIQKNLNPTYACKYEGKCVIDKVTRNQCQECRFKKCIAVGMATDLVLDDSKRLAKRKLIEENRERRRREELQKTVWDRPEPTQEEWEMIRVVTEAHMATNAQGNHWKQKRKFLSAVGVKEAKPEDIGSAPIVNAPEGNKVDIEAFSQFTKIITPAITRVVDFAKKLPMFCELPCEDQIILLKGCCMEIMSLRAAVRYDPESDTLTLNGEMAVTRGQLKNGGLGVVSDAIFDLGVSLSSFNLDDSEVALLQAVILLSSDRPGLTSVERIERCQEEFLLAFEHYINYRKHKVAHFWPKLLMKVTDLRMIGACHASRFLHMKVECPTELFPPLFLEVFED
Sequence of mouse Peroxisome Proliferator-activated Receptor gamma (PPARg), Pparg (gene 19016) (P37238 whole entry, looked up, the tested form may be a part): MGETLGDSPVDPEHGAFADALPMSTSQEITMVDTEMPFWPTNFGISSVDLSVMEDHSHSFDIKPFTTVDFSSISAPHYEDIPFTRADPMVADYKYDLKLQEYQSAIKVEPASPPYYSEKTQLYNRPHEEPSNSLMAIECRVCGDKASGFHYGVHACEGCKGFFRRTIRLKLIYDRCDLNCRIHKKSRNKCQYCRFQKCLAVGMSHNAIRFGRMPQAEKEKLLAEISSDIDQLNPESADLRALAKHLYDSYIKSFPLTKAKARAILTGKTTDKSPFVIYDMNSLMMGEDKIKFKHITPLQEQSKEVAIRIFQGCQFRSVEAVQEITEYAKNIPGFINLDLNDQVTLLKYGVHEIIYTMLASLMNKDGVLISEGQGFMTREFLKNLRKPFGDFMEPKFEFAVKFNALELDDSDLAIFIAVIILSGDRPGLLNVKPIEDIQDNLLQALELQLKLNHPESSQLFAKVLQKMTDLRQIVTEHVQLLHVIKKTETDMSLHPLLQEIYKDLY
Sequence of human Thyroid hormone Receptor alpha (TRa), THRA (gene 7067) (P10827 whole entry, looked up, the tested form may be a part): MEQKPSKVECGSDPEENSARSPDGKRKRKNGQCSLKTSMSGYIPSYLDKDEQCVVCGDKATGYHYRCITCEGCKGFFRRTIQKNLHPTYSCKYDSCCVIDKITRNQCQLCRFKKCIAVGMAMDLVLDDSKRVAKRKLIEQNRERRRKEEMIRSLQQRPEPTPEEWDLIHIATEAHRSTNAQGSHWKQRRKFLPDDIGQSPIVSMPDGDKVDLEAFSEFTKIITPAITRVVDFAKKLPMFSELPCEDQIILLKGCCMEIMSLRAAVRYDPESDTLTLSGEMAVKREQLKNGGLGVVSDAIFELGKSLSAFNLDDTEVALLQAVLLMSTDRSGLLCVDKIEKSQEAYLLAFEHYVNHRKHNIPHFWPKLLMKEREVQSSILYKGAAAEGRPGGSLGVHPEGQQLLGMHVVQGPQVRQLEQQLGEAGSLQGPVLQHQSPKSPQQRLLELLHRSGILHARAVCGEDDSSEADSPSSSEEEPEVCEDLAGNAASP
Sequence of Nuclear receptor subfamily 1 group I member 2 (Mus musculus) (O54915 whole entry, looked up, the tested form may be a part): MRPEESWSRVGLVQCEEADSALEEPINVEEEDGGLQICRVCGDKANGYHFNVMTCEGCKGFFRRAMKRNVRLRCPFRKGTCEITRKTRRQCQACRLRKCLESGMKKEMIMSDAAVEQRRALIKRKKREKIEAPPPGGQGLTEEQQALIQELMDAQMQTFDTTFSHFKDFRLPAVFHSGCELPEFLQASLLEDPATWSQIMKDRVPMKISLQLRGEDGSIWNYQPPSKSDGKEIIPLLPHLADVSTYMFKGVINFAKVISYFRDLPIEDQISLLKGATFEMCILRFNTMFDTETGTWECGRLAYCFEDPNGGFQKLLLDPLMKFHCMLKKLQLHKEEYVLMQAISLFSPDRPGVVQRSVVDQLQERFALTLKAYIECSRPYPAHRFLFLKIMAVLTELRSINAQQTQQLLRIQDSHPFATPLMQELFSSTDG
Sequence of frog Thyroid hormone Receptor alpha (TRa), thra-a (gene 397942) (P15204 whole entry, looked up, the tested form may be a part): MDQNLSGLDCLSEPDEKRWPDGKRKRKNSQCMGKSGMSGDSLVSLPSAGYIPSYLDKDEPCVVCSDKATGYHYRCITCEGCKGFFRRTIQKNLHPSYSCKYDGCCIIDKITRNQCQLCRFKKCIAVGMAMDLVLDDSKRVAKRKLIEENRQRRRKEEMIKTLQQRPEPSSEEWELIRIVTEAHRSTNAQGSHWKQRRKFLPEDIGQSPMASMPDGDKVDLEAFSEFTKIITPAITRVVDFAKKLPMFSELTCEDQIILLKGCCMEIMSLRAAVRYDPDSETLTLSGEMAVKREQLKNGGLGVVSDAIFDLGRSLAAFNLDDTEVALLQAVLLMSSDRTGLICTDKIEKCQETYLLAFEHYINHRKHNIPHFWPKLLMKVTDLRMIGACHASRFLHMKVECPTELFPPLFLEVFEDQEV

With Cc1cc(C2CC2)nc(Nc2ccccc2)n1 as the compound, how does the AC50 [1] read?
The AC50 was 44 µM (active).

And the outcome [2]?
The outcome was “inactive”.

Which outcome [1] does the source give for CC1(C(=O)Nc2ccc(O)c(Cl)c2Cl)CCCCC1 here?
Its outcome is “inactive”.

What about the outcome [2] of the same compound?
Its outcome is “inactive”.

Which outcome [1] does the source give for CCOP(=S)(Oc1cnc(C(C)(C)C)nc1)OC(C)C (configuration not stated) here?
Its outcome is “inactive”.

And the outcome [2]?
Its outcome is “inactive”.

Which outcome [1] does the source give for CC(COc1ccc(Oc2ccccc2)cc1)Oc1ccccn1 (configuration not stated) here?
Its outcome is “inactive”.

And the outcome [2]?
Its outcome is “inactive”.

What does the source list for CCOP(=S)(OCC)Oc1ccc2c(C)c(Cl)c(=O)oc2c1?
AC50 [3]: 27 µM (active); AC50 [4]: 5.43 µM (active); AC50 [5]: 9.08 nM (active); outcome [6]: inactive; AC50 [7]: 64.7 µM (active); outcome [8]: inactive; outcome [9]: inactive; outcome [10]: inactive; outcome [11]: inactive; outcome [12]: inactive; AC50 [1]: 9.92 µM (active); AC50 [2]: 27.7 µM (active)

Which outcome [1] does the source give for CCOP(=S)(OCC)Oc1ccc([N+](=O)[O-])cc1 here?
The outcome was “inactive”.

And the outcome [2]?
Its outcome is “inactive”.

For CCCCSP(=O)(SCCCC)SCCCC, which outcome [1] is on record?
Its outcome is “inactive”.

And the outcome [2]?
The outcome was “inactive”.

For N#CSCSC#N, which AC50 [1] is on record?
The AC50 was 18.3 µM (active).

And the AC50 [2]?
Its AC50 is 41.4 µM (active).

With CSc1nc(NC(C)C)nc(NC(C)C)n1 as the compound, how does the outcome [1] read?
Its outcome is “inactive”.

And the outcome [2]?
Its outcome is “inactive”.

For CCCOCC(=Nc1ccc(Cl)cc1C(F)(F)F)n1ccnc1, which AC50 [3] is on record?
Its AC50 is 0.909 µM (active).

What about the AC50 [4] of the same compound?
The AC50 was 1.28 µM (active).

And the AC50 [5]?
Its AC50 is 9900 nM (active).

And the outcome [13]?
Its outcome is “inactive”.

What about the outcome [6] of the same compound?
Its outcome is “inactive”.

And the outcome [8]?
Its outcome is “inactive”.

What about the outcome [9] of the same compound?
Its outcome is “inactive”.

And the AC50 [1]?
Its AC50 is 29 µM (active).

And the AC50 [2]?
The AC50 was 38.1 µM (active).

Which results are given for CON=C(C(=O)OC)c1ccccc1CON=C(C)c1cccc(C(F)(F)F)c1?
AC50 [1]: 2.05 µM (active); outcome [2]: inactive

For COc1ccc(C(=CC(=O)N2CCOCC2)c2ccc(Cl)cc2)cc1OC, which AC50 [3] is on record?
The AC50 was 19.8 µM (active).

What about the outcome [3] of the same compound?
Its outcome is “inactive”.

What about the AC50 [4] of the same compound?
The AC50 was 29.3 µM (active).

And the outcome [4]?
Its outcome is “inactive”.

And the AC50 [5]?
Its AC50 is 4.65 µM (active) and 4.32 µM (active).

What about the outcome [13] of the same compound?
The outcome was “inactive”.

What about the outcome [6] of the same compound?
The outcome was “inactive”.

And the outcome [8]?
The outcome was “inactive”.

And the outcome [9]?
Its outcome is “inactive”.

What about the outcome [14] of the same compound?
Its outcome is “inactive”.

And the outcome [10]?
The outcome was “inactive”.

What about the outcome [11] of the same compound?
Its outcome is “inactive”.

What about the outcome [12] of the same compound?
Its outcome is “inactive”.

Which results are given for CCCCOC(=O)c1ccccc1C(=O)O?
outcome [15]: inactive; outcome [16]: inactive; outcome [17]: inactive; outcome [18]: inactive; outcome [19]: inactive
